Data on 20 compounds can be found in PubChem BioAssay (NCI).

Experiment [1] can be described thus: NCI Yeast Anticancer Drug Screen. Data for the rad50 strain (AID 155).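 Note: 0% = growth of vehicle-only cultures of the same strain.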 The conditions noted are these: S. cerevisiae rad50 strain growth inhibition; at 50.0 µM; active compounds read high. In short, it runs like this: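 Yeast carrying a defined DNA repair defect were exposed to test compounds, and growth was compared with vehicle-treated controls to give percent inhibition.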

The nature of experiment [2]: NCI Yeast Anticancer Drug Screen. Data for the mec2-1 strain (AID 157). The conditions noted are these: S. cerevisiae mec2-1 strain, at 50.0 µM, active compounds read high. In short, it runs like this:
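Each compound was tested on mec2-1 yeast, a strain altered in DNA damage repair or cell cycle control. Growth inhibition is reported relative to vehicle.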

Experiment [3] can be described thus: NCI Yeast Anticancer Drug Screen. Data for the sgs1 mgt1 strain (AID 161).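 Note: 0% = growth of cultures given vehicle only.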 Particulars: S. cerevisiae sgs1 mgt1 strain, at 50.0 µM, active compounds read high. In a few lines:
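Read-out: growth inhibition vs vehicle controls. Cells: mutant yeast strain deficient in DNA damage repair.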

Experiment [4] is described as follows: NCI Yeast Anticancer Drug Screen. Data for the cln2 rad14 strain (AID 165).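 Note: 0% = growth equal to vehicle treated cultures.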 Particulars: S. cerevisiae cln2 rad14 strain, at 50.0 µM, active compounds read high. In short, it runs like this: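 Test compounds were added to cln2 rad14 yeast cultures; inhibition of growth was then determined by comparison with vehicle treatment.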
The nature of experiment [5]: NCI Yeast Anticancer Drug Screen. Data for the bub3 strain (AID 167). Particulars: S. cerevisiae bub3 mutant strain, at 50.0 µM, active compounds read high. In a few lines:
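Compounds were applied to a genetically altered yeast strain carrying a cell-cycle control defect. Growth inhibition was scored against vehicle-treated controls.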

Experiment [6] is described as follows: NCI Yeast Anticancer Drug Screen. Data for the mlh1 rad18 strain (AID 175). The conditions noted are these: S. cerevisiae mlh1 rad18 strain growth inhibition; at 50.0 µM; active compounds read high. In short, it runs like this:
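Inhibition values reflect reduced growth of mutant yeast versus vehicle-treated controls following compound exposure; the mutations affect DNA damage repair.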

The panel holds about 79,000 compounds, 15% with a hit somewhere; the sample as a whole holds those more often. Values without a mark were called inactive. Calls of active or inactive are those of the source. Cut-off read from the data, not from the text of the source: active = growth inhibition above about 70%; inactive = the rest. Where a SMILES comes first, the peptide text is derived from it. The star is where a group is joined. Trt = c1ccc(C(c2ccccc2)(c2ccccc2)*)cc1

Take `CCCCCOC(=O)CC(CC(=O)OCCCCC)C(=O)OCCCCC`: the growth inhibition in experiment [1] is 14.3%; in experiment [2], 5.15%; in experiment [3] it was 14%; in experiment [4], -3.8%; in experiment [5], -28.6%; in experiment [6] it was 1.75%.

Take `O=C1CC(c2ccccc2)C(c2ccccc2)C1C(=O)OCCc1ccccc1` (stereo not given): the growth inhibition in experiment [1] was 36%; in experiment [2], 2.85%; in experiment [3] it was 2.45%; in experiment [4], 1.5%; in experiment [5], -16.9%; in experiment [6] it was 1.3%.

With `CCC(=O)Oc1c2ccsc2c(OC(=O)CC)c2ccsc12`, the growth inhibition in experiment [1] is 29.1%; in experiment [2] it was 6.6%; in experiment [3], 32.1%; in experiment [4] it was -3.2%; in experiment [5], 29.4%; in experiment [6], 13.7%.

Regarding `COc1nnc(-c2ccccc2)c(-c2ccccc2)n1`, the growth inhibition in experiment [1] was 13.2%; in experiment [2] it was 20.3%; in experiment [3] it was -2.25%; in experiment [4] it was -9.6%; in experiment [5], 25.5%; in experiment [6], 6.5%.

Regarding `CN1CCCC1c1cccnc1.O=C(O)c1ccccc1O.O=C([O-])c1ccccc1[OH2+].O=C([O-])c1ccccc1[OH2+].[Mn+2]` (stereo not given), the growth inhibition in experiment [1] is -3.05%; in experiment [2], -0.4%; in experiment [3], -24.7%; in experiment [4] it was -30.7%; in experiment [5], -29%; in experiment [6] it was 4.15%.

For `N#CC1CC=CCN1CCc1ccccc1` (stereo not given), the growth inhibition was -9.5% in experiment [1]; -5.75% in experiment [2]; -4.95% in experiment [3]; 42.5% in experiment [4]; 20.7% in experiment [5]; 7.5% in experiment [6].

Turning to `COc1cc2c(cc1OC)C(Cc1ccccc1CCCl)=NCC2`, the growth inhibition was 15.1% in experiment [1]; 8.65% in experiment [2]; -31.8% in experiment [3]; -1.8% in experiment [4]; -24.7% in experiment [5]; 2.45% in experiment [6].

As for `Cc1cc(O[Si](C)(C)C)nc(O[Si](C)(C)C)n1`, the growth inhibition in experiment [1] was 1.7%; in experiment [2] it was -3.7%; in experiment [3], 0.15%; in experiment [4], -49%; in experiment [5] it was -40.3%; in experiment [6], 11.9%.

Regarding `COC(=O)C(NC(=O)C(N)CSC(c1ccccc1)(c1ccccc1)c1ccccc1)C(C)C` (stereo not given) (H-Cys(Trt)-Val-OMe; configuration not given here), the growth inhibition in experiment [1] was 97.3% (active); in experiment [2], 98.6% (active); in experiment [3], 98.7% (active); in experiment [4] it was 95.2% (active); in experiment [5] it was 97.6% (active); in experiment [6], 98.5% (active).

As for `COC(=O)c1cc(C(=O)OC)c(CC(=O)C(=O)Nc2c(C(C)C)cccc2C(C)C)nc1CC(=O)C(=O)Nc1c(C(C)C)cccc1C(C)C`, the growth inhibition was -18.8% in experiment [1]; -22.9% in experiment [2]; -11.7% in experiment [3]; 1.75% in experiment [4]; -13.1% in experiment [5]; -6.85% in experiment [6].

Regarding `Cc1nn(C)c(=O)c(N)c1-c1cc(-c2ccc(Cl)cc2)n[nH]1`, the growth inhibition was 13.9% in experiment [1]; 4.45% in experiment [2]; 19.9% in experiment [3]; 20.1% in experiment [4]; 18.1% in experiment [5]; 13.9% in experiment [6].

With `CC(C)(C)N=c1n(C(C)(C)C)oc(=O)n1C(C)(C)C`, the growth inhibition is -11.8% in experiment [1]; -34% in experiment [2]; -25.1% in experiment [3]; -2.95% in experiment [4]; -27.9% in experiment [5]; -11.9% in experiment [6].

As to `CC(=O)c1c(C)c([N+](=O)[O-])c(C)c([N+](=O)[O-])c1C`, the growth inhibition in experiment [1] is 2.1%; in experiment [2], 11.9%; in experiment [3], -8.9%; in experiment [4], -94.8%; in experiment [5], 23.4%; in experiment [6] it was 7.3%.

In the case of `CC(=O)Nc1ccc2nc(C)cc(Cl)c2c1`, the growth inhibition in experiment [1] is 25.5%; in experiment [2], -3.45%; in experiment [3], 9.4%; in experiment [4] it was -8.8%; in experiment [5] it was 6.55%; in experiment [6], 4.35%.

Take `Fc1ccc2c(c1)CC(CBr)O2` (stereo not given): the growth inhibition in experiment [1] is -14.2%; in experiment [2], -8.5%; in experiment [3], -4.5%; in experiment [4] it was -23.9%; in experiment [5] it was -1.95%; in experiment [6] it was 2.8%.

With `Cc1nn(CCO)c(N)c1C(N)=O`, the growth inhibition in experiment [1] is 5.35%; in experiment [2] it was -4.25%; in experiment [3], 5.55%; in experiment [4], -13.4%; in experiment [5], 4.9%; in experiment [6], 16.9%.

On to `CC1=C(O)c2cn(C)cc2C(=O)C1=O`, for which the growth inhibition in experiment [1] was 26.1%; in experiment [2], 24.9%; in experiment [3] it was 18%; in experiment [4], 26.6%; in experiment [5] it was 31.9%; in experiment [6], 28.3%.

`O=C(O)CCN1C(=S)CSC1=S`: the growth inhibition in experiment [1] is -5.35%; in experiment [2], -18.4%; in experiment [3], -38.5%; in experiment [4] it was 8.9%; in experiment [5], -33.9%; in experiment [6], -24.2%.

As for `O=CNc1ccc(Br)cc1`, the growth inhibition in experiment [1] is -8.3%; in experiment [2], -0.9%; in experiment [3], 11.4%; in experiment [4], 0.7%; in experiment [5], -1.15%; in experiment [6] it was 9.95%.

Turning to `Fc1nc2nc(C(F)(F)F)[nH]c2nc1F`, the growth inhibition was 15.8% in experiment [1]; -0.85% in experiment [2]; -23.9% in experiment [3]; -59.5% in experiment [4]; 0.85% in experiment [5]; 7.6% in experiment [6].
